# Shown are actives, neighbours in structure and some others; about 3.4% of the full set was active somewhere.
# hcDAF-12 act: H. contortus DAF-12 nuclear receptor activators, primary screen, cell-based, luminescence, HEK293, lit1-tk-luc reporter; HEK293 hcDAF-12 lit1-tk-luc reporter; 0% DMSO, 100% Δ7-dafachronic acid; activation, % at 6.8 µM; 370,000 tested, 1.4% active; AID 652067, 2013;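 active means activation above the mean of all tested compounds plus 3 SD, cut at about 5.5% in these data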;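 further: 100% = response to 3 µM Δ7-dafachronic acid high control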
# hgDAF-12 ag: H. glycines DAF-12 receptor agonists, primary screen, cell-based, luminescence, HEK293, GAL4 fusion, UAS-luciferase | Nuclear hormone receptor DAF-12 (Heterodera glycines), GAL4 fusion | HEK293 GAL4-hgDAF12 UAS-luciferase reporter, agonist luminescence; normalized to butyrate control | 370,000 tested, 1.8% active | activation, % at 6.8 µM;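 active means activation above a cutoff set at the mean of all screened compounds plus 3 SD, cut at about 10% in these data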;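 further: 0% = DMSO wells and 100% = sodium butyrate wells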
# APP 5'UTR act: activators of APP 5'UTR luciferase reporter, primary screen, SH-SY5Y cells. SH-SY5Y APP 5'UTR luciferase reporter, luminescence; zero percent = DMSO vehicle wells. activation, % at 2 µM. 190,000 tested, 1% active. AID 1276, 2008;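 active means activation above a set limit, based on mean plus 3 SD of controls, cut at about 140% in these data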
# NF-kB neuron act: activators of NF-kB expression in neurons, primary screen, cell-based, HTS. AID 1239, 2008. human neuronal cells, NF-kB reporter expression; hits give high values. 190,000 tested, 1.6% active. fold change at 12.5 µM; in the data active means fold change above about 3.3
# ssDAF12 agonist: S. stercoralis DAF-12 nuclear receptor activators, primary screen, cell-based, luminescence, HEK293, GRIP1 co-expression, lit1-tk-luc; AID 652126, 2013; activation, % at 6.8 µM; Nuclear hormone receptor DAF-12 (Strongyloides stercoralis); 370,000 tested, 1% active; HEK293 ssDAF-12/GRIP1 lit1-tk-luc reporter; % of 3 µM dafachronic acid response;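 active means activation above the mean over all tested compounds plus 3 SD, cut at about 0.9% in these data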;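 further: 0% = DMSO-only wells and 100% = 3 µM delta7-dafachronic acid wells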
# LXR ag: LXR agonists, Gal4 luciferase reporter, confirmation, counter-screen for hcDAF-12 agonist project, cell-based, luminescence, HEK293, H. contortus campaign. HEK293 Gal4-LXR tk-luc reporter, 24 h; normalized: DMSO 0%, positive control 100%. 3,400 tested, under 10 active. activation, % at 6.8 µM. AID 743027, 2013. shares compounds with hcDAF-12 act;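 active means mean percent activation of the reporter above a cutoff set as the average over tested compounds plus their standard deviation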
# Target sequence (P55055 whole entry, looked up, the tested form may be a part): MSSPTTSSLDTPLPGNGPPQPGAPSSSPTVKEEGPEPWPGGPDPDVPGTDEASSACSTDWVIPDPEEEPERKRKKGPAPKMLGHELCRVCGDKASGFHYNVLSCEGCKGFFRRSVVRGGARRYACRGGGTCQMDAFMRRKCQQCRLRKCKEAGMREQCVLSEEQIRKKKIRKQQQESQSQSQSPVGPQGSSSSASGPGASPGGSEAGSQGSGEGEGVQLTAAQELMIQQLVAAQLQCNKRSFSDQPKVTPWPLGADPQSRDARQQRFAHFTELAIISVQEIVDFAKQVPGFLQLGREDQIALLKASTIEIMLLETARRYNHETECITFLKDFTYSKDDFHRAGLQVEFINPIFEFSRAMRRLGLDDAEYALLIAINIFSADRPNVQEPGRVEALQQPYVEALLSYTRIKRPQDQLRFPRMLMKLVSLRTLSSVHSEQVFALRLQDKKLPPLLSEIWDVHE
# hcDAF12 ag: H. contortus DAF-12 receptor agonists, confirmation, cell-based, luminescence, HEK293, lit1-tk-luc, triplicate | AID 743032, 2013 | shares compounds with hcDAF-12 act | activation, % at 6.8 µM | 3,400 tested, 61% active | HEK293 hcDAF-12 lit1-tk-luc reporter; % of Δ7-dafachronic acid response;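 active means mean activation across triplicate tests above the threshold derived from the earlier primary screen, cut at about 5.5% in these data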;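 further: 0% = DMSO only wells and 100% = 3 µM Δ7-dafachronic acid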
# * hit, by the source's call; x = not tested or not shown.
SMILES,hcDAF-12 act,hgDAF-12 ag,APP 5'UTR act,NF-kB neuron act,ssDAF12 agonist,LXR ag,hcDAF12 ag
CC(=O)Nc1ccc(/C=N/Nc2nc3ccccc3s2)cc1,18*,24*,x,x,3.3*,2,22*
CCCCOc1ccc(NC(=O)Nc2nnc(C)s2)cc1,8.5*,0,x,x,1.1*,0,4
O=C(O)c1ccc(-n2nc(-c3ccccc3O)nc2-c2ccccc2O)cc1,-1,-2,x,x,-1,x,x
COc1cccc(-c2nc(-c3ccccn3)no2)c1,2,-4,35,0.93,-1,x,x
Cc1ccc2c(c1)sc1ncc(NC(=O)c3ccc(F)cc3)c(=O)n12,x,x,1,1.2,x,x,x
COc1ccc(/C=N/Nc2nc3ccccc3s2)cc1O,18*,20*,136*,4.6*,3.2*,2,19*
CCCCCCCCN1C(=O)[C@@H](CC(=O)NCC23CC4CC(CC(C4)C2)C3)C[C@@]2(C(=O)OC)C1=C[C@H](COCc1ccccc1)O[C@@H]2C,1,2,x,x,-1,x,x
Cc1ccc(-c2ccc(/C=N/NC(N)=S)o2)cc1,10*,7,x,x,1.7*,0,7.5*
c1ccc(-c2cn3c(n2)-c2ccccc2C3)cc1,21*,15*,152*,3.9*,3.8*,1,22*
O=C(Nc1nnc([C@H]2C[C@H](O)[C@@H](CO)O2)s1)c1cccc(C(F)(F)F)c1,-2,0,x,x,-1,x,x
CCNC(=S)NNC(=O)CSc1nnc(SCc2cccc3ccccc23)s1,2,4,x,x,-2,x,x
Cc1ccc2c(c1)N(CCCC(=O)N(C)Cc1ccccc1Cl)C(=O)CO2,-3,-2,x,x,-1,x,x
Cc1cc(C)c2oc(-c3ccc(Cl)c(NC(=O)c4ccc(C#N)cc4F)c3)nc2c1,6.6*,1,2,1.9,0,0,5.7*
Cc1[nH]n(-c2ccccc2)c(=O)c1C(C[N+](=O)[O-])c1ccc(Br)cc1 (centres undefined),2,-2,-21,1,-1,x,x
COc1ccc(-c2csc(NC3OC(=O)c4c3ccc(OC)c4OC)n2)cc1OC (centres undefined),0,0,x,x,-1,x,x
O=C(CCc1ccccc1-c1ccccc1CCNC(=O)c1ccc(F)c(F)c1)NCc1ccccc1,-1,-2,x,x,-1,x,x
CCC(=O)N[C@H]1C[C@@H]2O[C@@H](CO)CC[C@@H]2O[C@@H]1CCc1ccc(-c2cccc(OC)c2)cc1,0,1,x,x,-1,x,x
O=C(Nc1cccc2cccnc12)c1ccc(Cl)cc1,6.7*,3,x,x,1.2*,0,7.6*
COC(=O)C(Cc1c[nH]c2ccccc12)NC(=O)c1ccc2nc[nH]c2c1 (centres undefined),8.3*,14*,x,x,2.1*,1,6.9*
COc1ccc(NC(=O)c2ccc(NC(=O)c3cccs3)cc2)cc1,-2,0,x,x,-1,x,x
CN(C)CCCN(C(=O)c1sc2ccccc2c1Cl)c1nc2ccc(F)cc2s1,7.6*,4,65,1.1,0,0,8.0*
CCN(CC)CCn1nc2c3c(cccc3c1=O)-c1ccccc1-2,11*,-7,-68,1.3,23*,0,9.5*
Oc1ccc(Br)cc1-c1cc(-c2ccccc2)n[nH]1,8.1*,5,-3,1.1,1.6*,0,5
O=C(Nc1ccc(Cl)cn1)Nc1ccc(Cl)cn1,0,1,-3,1.4,-2,x,x
Cc1cc2nccc(-c3ccccn3)n2n1,2,-2,5,1.2,-2,x,x
SMILES,hcDAF-12 act,hgDAF-12 ag,APP 5'UTR act,NF-kB neuron act,ssDAF12 agonist,LXR ag,hcDAF12 ag
O=C(OCc1nc2ccccc2s1)c1cnccn1,8.2*,7,79,0.91,0,1,9.8*
CCCCN(C)C(=O)CNc1nnnn1-c1ccccc1,1,0,x,x,-1,x,x
CC(=NNc1nc2ccccc2s1)c1ncccn1,11*,12*,x,x,0,0,1
O=C(c1ccc2oc(CCc3ccccc3)nc2c1)N1CCC(O)CC1,8.2*,11*,x,x,0,1,6.9*
O=C(NCc1ccccc1)C(c1ccccc1)n1c(=O)c(-c2ccco2)nc2ccccc21 (centres undefined),-2,-2,x,x,-1,x,x
Clc1cccc(CN2CCc3c([nH]c4ccccc34)C2)c1Cl,7.0*,1,x,x,-1,0,-1
COc1ccc(OC)c(C2CC(=O)N3CN(c4ccccc4F)CSC3=C2C#N)c1 (centres undefined),6.8*,1,6,1.5,-1,0,1
CC1ON=C(c2ccccn2)N(Cc2ccc(S(C)(=O)=O)cc2)C1=O (centres undefined),10*,2,x,x,-2,0,0
COc1ccc(CCNc2nc3ccccc3n3nnnc23)cc1OC,7.7*,7,9,0.93,0,0,2
CCOC(=O)c1sc2nc(-c3ccccc3)ccc2c1N,9.0*,24*,174*,2.2,0,2,11*
O=C(NCc1ccccc1)C(c1cc2ccccc2o1)n1c(=O)c(-c2ccco2)nc2ccccc21 (centres undefined),9.6*,11*,x,x,2.5*,1,11*
Cc1ccc2nc(N3C(=O)C(O)=C(C(=O)c4ccc(C)o4)C3c3ccco3)sc2c1 (centres undefined),8.1*,11*,x,x,1,0,3
O=C(C1CCCN1S(=O)(=O)c1ccc(Cl)s1)N1CCN(c2ccccc2)CC1 (centres undefined),-4,2,x,x,-1,x,x
O=C(Nc1ccc2c(c1)OCO2)N1CCC(c2nc3ccc(Cl)cc3[nH]2)CC1,-2,0,x,x,-1,x,x
Nn1c(SCC(=O)Nc2ccc(OCc3ccccc3)cc2)nnc1-c1cc(-c2ccc(Cl)cc2)n[nH]1,1,1,x,x,-1,x,x
O=C(Cc1ccccc1[N+](=O)[O-])Nc1ccc(S(=O)(=O)N2CCCC2)cc1,9.7*,2,x,x,1.0*,0,5
O/C(=C\c1nc2ccccc2[nH]1)c1cccs1,8.5*,12*,x,x,1.0*,0,8.1*

# Screens from PubChem.
